Bioassay records: PubChem, National Center for Advancing Translational Sciences (NCATS)
JMJD2E inh: inhibitors of human JMJD2E histone demethylase; JMJD2E catalytic domain, FDH-coupled NADH fluorescence (FDH is formaldehyde dehydrogenase); B2RXH2; hit rate 1.6% among 230,000; Potency, µM (top dose mostly 57.1 µM), for inactives: top-dose activity change, negative = inhibition, actives largely listed as inhibitors; active = well fitted inhibition curve with a large enough effect, not every such curve was filed as active; inconclusive = small, poorly fitted or top-dose-only effect, or another doubt; inactive = no such curve, though single readings can be large or run the other way;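 note: 0% = wells with enzyme and -100% = buffer wells without enzyme; nearly all actives have a fitted effect of over 50% in size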
Epigenetic derep: epigenetic control regulation, reporter derepression; AID 1865; murine LDR cells, GFP reporter derepression, 30 h; hit rate 0.2% among 280,000; Potency, µM (series often up to 53.9 µM), for inactives: at the top dose GFP activation, actives largely listed as activators; note: % of control where 0% means no effect; nearly all actives have a fitted effect of over 60% in size
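Murine LDR cells bearing a silenced CMV-driven GFP reporter were exposed to compound for 30 h at 37 C. After PBS washes, GFP-positive cells (20-120 um objects) counted by laser-scanning microplate cytometry.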
IMPase Li cell: membrane-permeable IMPase blocker, potentiated with lithium; CHO-M1 cells, IP1 TR-FRET (IP-One), carbachol + lithium; Potency, µM (series often up to 59.4 µM), for inactives: at the highest dose activity, negative = IMPase inhibition, usual class: inhibitors; hit rate 0.35% among 210,000; AID 1457;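 note: IP1 builds up when IMPase is blocked and the TR-FRET signal falls; plate controls were basal vehicle for no effect and high inhibitor control for full effect; nearly all actives have a fitted effect of over 50% in size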
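CHO cells stably expressing M1 receptor (2000/well) were cultured 16–30 h, then exposed to compounds with a small lithium addition for 30 min at 37C. IP1 was measured by TR-FRET competition; AC50 from Hill fits.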
KAT2A inh: inhibitors of human GCN5L2 histone acetyltransferase; Q92830; GCN5L2 HAT assay, ThioGlo1 CoA-SH fluorescence; Potency, µM (titrated, usually from 58.9 µM), inactives show at the top dose activity change, negative = inhibition, hits mostly inhibitors; hit rate 0.21% among 390,000; AID 504327; note: % is set by controls: 0 for no effect and ±100 for the full control effect
Target sequence (Q92830 whole entry, looked up): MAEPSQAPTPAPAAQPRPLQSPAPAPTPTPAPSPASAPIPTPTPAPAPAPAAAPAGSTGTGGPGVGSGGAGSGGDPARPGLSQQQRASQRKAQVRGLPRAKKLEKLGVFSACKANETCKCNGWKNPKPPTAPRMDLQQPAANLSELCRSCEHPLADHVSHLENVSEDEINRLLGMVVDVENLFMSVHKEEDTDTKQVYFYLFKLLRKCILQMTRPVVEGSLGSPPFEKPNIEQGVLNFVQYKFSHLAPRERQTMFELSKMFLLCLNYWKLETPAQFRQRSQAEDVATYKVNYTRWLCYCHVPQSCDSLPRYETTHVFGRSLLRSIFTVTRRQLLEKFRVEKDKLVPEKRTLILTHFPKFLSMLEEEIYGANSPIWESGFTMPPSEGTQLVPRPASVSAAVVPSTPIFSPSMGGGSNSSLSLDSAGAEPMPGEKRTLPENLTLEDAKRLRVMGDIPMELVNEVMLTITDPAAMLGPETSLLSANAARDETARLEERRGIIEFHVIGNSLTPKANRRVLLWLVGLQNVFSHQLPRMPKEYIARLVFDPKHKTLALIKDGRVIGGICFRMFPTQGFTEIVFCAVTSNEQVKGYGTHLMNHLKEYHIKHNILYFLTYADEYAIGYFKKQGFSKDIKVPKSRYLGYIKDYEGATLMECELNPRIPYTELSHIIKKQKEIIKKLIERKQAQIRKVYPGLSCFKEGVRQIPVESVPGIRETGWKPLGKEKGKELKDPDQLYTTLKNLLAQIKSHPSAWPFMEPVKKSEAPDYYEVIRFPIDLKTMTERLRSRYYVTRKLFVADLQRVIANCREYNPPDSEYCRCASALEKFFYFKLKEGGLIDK
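Free CoA generated was detected with ThioGlo1 (50uM) fluorescence at Ex340nm/Em540nm, read immediately and after 20 min at room temperature. Enzyme, 20 nM in HEPES pH 7.5 buffer, saw compounds 15 min before adding 75uM H3(1-25) peptide and 70uM acetyl-CoA.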
NPSR antag: blocks cAMP signaling of the human neuropeptide S receptor; Q6W5P4; CHO-NPSR cells, cAMP TR-FRET, antagonist mode; Potency, µM (top dose mostly 38.3 µM), inactives show top-dose activity change, negative = inhibition, most hits filed as inhibitors; hit rate 1% among 220,000; AID 1461; note: % is set by controls: 0 for no effect and ±100 for the full control effect; nearly all actives have a fitted effect of over 50% in size
Sfp PPTase inh: inhibitors of Bacillus subtilis Sfp phosphopantetheinyl transferase. hit rate 3.5% among 310,000. Q9F4F7. Potency, µM, for inactives: largest response in the series, negative = inhibition, hits mostly inhibitors. Biochemical Sfp PPTase activity, qHTS;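 note: the enzyme is Sfp with the accession as filed and its product quenches rhodamine fluorescence; 0% = enzyme reaction without inhibitor and -100% = no enzyme wells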
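After 15 min at room temperature with compound, 15 nM Sfp received 5 uM rhodamine-CoA plus 12.5 uM BHQ-2-ybbR (50 mM Hepes pH 7.6, 10 mM MgCl2). Rate came from the fluorescence difference over 30 min, ex 525/em 598 nm.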
An asterisk follows results filed as active; ? = inconclusive; · = no result shown; ! = not confirmed by another sample; [ ] = dose if it differs, or a comment. In the library only some 3.6% were active in any assay of this set; here they are far more common. Unless noted, calls come from the whole dose curve; as a rule, active = well fitted curve in the direction sought with a large enough effect; inconclusive = small, poorly fitted or top-dose-only effect, or another doubt; inactive = no such curve, though single readings can be large; an effect the other way counts as inactive or inconclusive. Potency is the fitted concentration of half-maximal effect.

SMILES	JMJD2E inh	Epigenetic derep	IMPase Li cell	KAT2A inh	NPSR antag	Sfp PPTase inh
O=C(NC1CC(=O)N(c2ccccc2)C1)c1cccs1 (stereo unspecified)	·	1%	·	-2%	·	·
O=C(NC(NC(=S)Nc1ccccc1C(=O)O)C(Cl)(Cl)Cl)c1ccccc1 (stereo unspecified)	?	-1%	-1%	-24%	-9%	35µM*
O=C(CCc1nc2ccccc2s1)OCC(=O)c1ccccc1	4%	-1%	0%	-2%	14%	-7%
C(=C\c1ccco1)/C1=NN(c2ccccc2)C(c2ccco2)C1 (stereo unspecified)	?	?	?	?	-34%	28µM*
C/C(=N\Nc1ncc(Cl)cc1Cl)c1ccccn1	1%	0.63µM*	17%	-7%	1.3µM*	-23%
CCOc1ccccc1CNC(=O)CCCN1C(=O)COc2ccc(C)cc21	·	12%	·	-5%	·	·
C=CCn1c(N)c(C(=O)N2CCOCC2)sc1=S	-6%	-1%	22%[38.3 µM]	-13%	-1%[46.1 µM]	-22%
O=S(=O)(c1ccc(S(=O)(=O)N2CCCC2)cc1)N1CCCCC1	·	·	·	-6%	·	2%
CCCCCCCCCCCCC/C=C/C(O)C(COP(=O)(O)OCCN)NC(=O)CCCCCCCCCCCCCCCCC (stereo unspecified)	·	·	·	21%	·	-1%
COc1ccc2c3c(cccc13)C(=O)N(O)C2=O	?	0%	-6%	-6%	-4%	-6%
O=C(CSc1ccc(-c2ccco2)nn1)Nc1ccc(F)cc1	·	·	·	-15%	·	28µM*
Cc1nnsc1C(=O)N/N=C/c1ccc2ccccc2c1O	22µM*	0%	·	-1%	6%[46.1 µM]	6%
COc1ccc(-n2nnnc2SCC(=O)NCc2ccco2)cc1OC	1%	1%	2%[38.3 µM]	-3%	-30%[46.1 µM]	11%
CCS(=O)(=O)N1CCc2cc(C(=O)N3CCN(c4cccc(C(F)(F)F)c4)CC3)ccc21	·	-6%	·	-4%	·	·
CC1CC(C)CN(C(=O)c2nn(C)c3c2CSc2ccccc2-3)C1 (stereo unspecified)	·	·	·	?	·	-8%
COc1ccc(-c2ccc3c(n2)CCCN3C[C@H](O)CN2CCCc3nc(-c4ccc(Br)cc4)ccc32)cc1	·	1%[10.1 µM]	·	·	·	-7%
CCCCNc1nc(C)nc2c1nc(-c1ccccc1)n2CCCN(CC)CC	?	-3%	3%	·	·	5%
COC(=O)C1=C(C(=O)OC)[C@@H]2N(C)c3ccccc3[C@@]23C[C@@H](C(=O)OC)N(S(=O)(=O)c2ccc(C(F)(F)F)cc2)C3=N1	3%[11.4 µM]	·	3%	·	·	-7%
CCCCN1C(=O)C(=O)N(CC(=O)N2N=C3/C(=C/c4ccco4)CCCC3C2c2ccco2)C1=O (stereo unspecified)	-5%	3%	6%	-9%	-29%	45µM*
CC(=O)c1ccc(-n2c(-c3cc(-c4ccco4)[nH]n3)n[nH]c2=S)cc1	-8%	-7%	29%[38.3 µM]	-11%	-18%[46.1 µM]	50µM*
Cc1ccc(C(C2C(=O)CC(C)(C)CC2=O)C2C(=O)CC(C)(C)CC2=O)s1	-11%	3%	-7%[38.3 µM]	-4%	-13%[46.1 µM]	50µM*
CCOC(=O)CNC(=O)Nc1cc(C(=O)NCc2ccccc2OC)ccc1N1CCCC1	·	-6%	·	-14%	·	·
CCOc1ccc(NC(=O)c2cc(=O)c3ccc(C)c(C)c3o2)cc1	·	20µM*	·	-3%	·	·
O=C(/C=C/c1ccccc1Cl)c1ccc(O)cc1	7%	10%	·	-1%	7%	-8%
Oc1c(Br)cc(Br)cc1CN(Cc1cc(Br)cc(Br)c1O)C1CCCCC1	·	·	4%	·	·	·
SMILES	JMJD2E inh	Epigenetic derep	IMPase Li cell	KAT2A inh	NPSR antag	Sfp PPTase inh
O=C(c1ccccc1)N1CCCc2ccccc21	-5%	0%	9%	-1%	-3%[46.1 µM]	14%
CCOC(=O)c1sc(N)nc1C(C)C	2%	0%	1%[38.3 µM]	?	-6%[46.1 µM]	45µM*
Cn1cc(CNC(=O)c2cc(-c3ccccc3)nc3ccc(Br)cc23)cn1	-2%	?	11µM*	2%	-52%	-3%
S=c1[nH]nc(-c2ccc3ncccc3c2)n1-c1ccc2c(c1)OCCO2	-4%	0%	21%	-2%	-20%	79µM*
O=C(CSc1nc2nc(-c3cccs3)cc(C(F)(F)F)c2c(=O)[nH]1)C(F)(F)F	·	·	·	?	·	79µM*
CCNC(=O)c1sc(=S)n(CC)c1N	-4%	1%	1%[38.3 µM]	-15%	4%[46.1 µM]	50µM*
C[n+]1ccccc1/C=C1\Sc2ccccc2N1CCO	·	·	·	-24%	·	7%
O=C(Cn1c(=O)n(Cc2ccco2)c(=O)c2cc(Cl)ccc21)NCC1CCCO1 (stereo unspecified)	-7%	2%	17%[38.3 µM]	-1%	?	40µM*
CCOC(=O)c1sc(N/N=C/c2ccccc2)nc1C	?	-1%	3%	-17%	-6%	35µM*
C/C(CCN1CCc2nc(-c3ccccc3)c(-c3ccccc3)cc2C1)=N\OC[C@@H](O)COCc1ccco1	·	0%[10.1 µM]	·	·	·	10%
COc1ccc(S(=O)(=O)Nc2ccccn2)cc1	·	·	·	-9%	·	12%
Cc1ccc(-n2c3c(cc(-c4nc(-c5ccc(Cl)cc5)cs4)c2=O)C(=O)CC(C)(C)C3)cc1C	·	0%	·	3%	·	·
COc1ccccc1Nc1nc(-c2c(C)nc3ncccn23)cs1	16µM*	3%	24%	0%	41%	?
CC1CCN(C(c2ccc(N(C)C)cc2)c2nnnn2C(C)(C)C)CC1 (stereo unspecified)	?	0%	37%[38.3 µM]	-11%	-1%[46.1 µM]	20µM*
Oc1cc2c(cc1O)C1c3ccc(O)c(O)c3OCC1(O)C2 (stereo unspecified)	0.71µM*	4%	4%	?	43%	2.5µM*!
Cc1cccc(NC(=O)/C(C#N)=C\c2ccc(C(=O)O)cc2)c1	0%	1%	-5%	-13%	-17%	35µM*
COc1ccc(-c2csc(Nc3ccccc3)n2)cc1	5%	1%	16%	-6%	-34%	-4%
CC[n+]1c(/C=C/N(C)c2ccccc2)oc2ccc(F)cc21	?	11%	17%	-12%	11%	50µM*
Cc1ccc(-c2ccc(/C=C3\C(=O)ON=C3c3ccccc3)o2)c([N+](=O)[O-])c1	-4%	1%	21%[38.3 µM]	?	7.9µM*	22µM*
COC(=O)C(C(C)C)N1CC(=O)c2ccccc2S1(=O)=O (stereo unspecified)	·	·	·	·	·	3%
Cc1ccc(S(=O)(=O)NCCc2cn3ccsc3n2)c(C)c1	·	0%	·	0%	·	·
CCCCCCCCCCCCC/C=C/[C@@H](O)C(CO)NC(C)=O (stereo partly specified)	-8%	?	28%	·	·	-17%
